Here are results for ten compounds from article PMC5540273 (PLoS ONE, 2017).

Test systems include ROCK1; ROCK2; ROS1; S6K1; SBK1; SGK2; SGK3; SGK.
Settings in all cases: concentration: 1 μM, replicates: in singlicate; n = 1
In experiment [1] the test system is RPS6KA4(Kin.Dom.1-N-terminal).
Experiment [2] deals with RPS6KA4(Kin.Dom.2-C-terminal).
The subject of experiment [3] is RPS6KA5(Kin.Dom.1-N-terminal).
Experiment [4] deals with RPS6KA5(Kin.Dom.2-C-terminal).
In experiment [5] the test system is T1, RSK1(Kin.Dom.1-N-terminal).
T1 construct: gene RPS6KA1

Experiment [6] has as its system T2, RSK1(Kin.Dom.2-C-terminal).
T2 construct: gene RPS6KA1

The test system of experiment [7] is T3, RSK2(Kin.Dom.1-N-terminal).
T3 construct: gene RPS6KA3

Experiment [8] has as its system T4, RSK2(Kin.Dom.2-C-terminal).
T4 construct: gene RPS6KA3

In experiment [9] the test system is T5, RSK3(Kin.Dom.1-N-terminal).
T5 construct: gene RPS6KA2

Experiment [10] relates to T6, RSK3(Kin.Dom.2-C-terminal).
T6 construct: gene RPS6KA2

The subject of experiment [11] is T7, RSK4(Kin.Dom.1-N-terminal).
T7 construct: gene RPS6KA6

Experiment [12] has as its system T8, RSK4(Kin.Dom.2-C-terminal).
T8 construct: gene RPS6KA6
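Note: KINOMEscan kinase panel screen.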

As to `COc1cc2ncnc(Nc3ccc4nc(-c5ccccc5)[nH]c4c3)c2cc1OC.Cl` [GW282450], the “%Inh” value is 18% in the experiment with ROCK1; 30% in the experiment on ROCK2; 47% in the experiment with ROS1; 6% in [1]; 0% in experiment [2]; 11% in experiment [3]. In addition, the “%Inh” value in experiment [4] is recorded as 3%; in experiment [5] it was 0%; in experiment [6], 0%; in [7], 0%; in experiment [8], 27%; in [9], 15%. In addition, the “%Inh” value in [10] worked out at 0%; in experiment [11] it was 1%; in [12] it was 0%; in the experiment on S6K1 it was 16%; in the experiment on SBK1, 20%; with SGK2 it was 0%. Also, the “%Inh” value in the experiment with SGK3 and with SGK was 0% throughout.
Regarding `Cl.c1ccc(-c2n[nH]cc2-c2ccnc(-c3ccc(CN4CCOCC4)cc3)c2)nc1` [GW776245], the “%Inh” value (in the experiment with ROCK1; with ROCK2; with ROS1; in experiment [1]; in [2]; in experiment [3]) was 0% throughout. For the same compound, the “%Inh” value is 44% in [4]; 0% in experiment [5]; 17% in experiment [6]; 34% in experiment [7]; 22% in experiment [8]; 0% in experiment [9]. Moreover, the “%Inh” value was 0% in experiment [10]; 13% in [11]; 49% in experiment [12]; 0% with S6K1; 0% in the experiment with SBK1; 0% in the experiment on SGK2. The “%Inh” value with SGK3 and in the experiment on SGK was 0% in each case.
As to `COc1cccc(-c2cc(-c3c[nH]nc3-c3ccccn3)ccn2)c1` [GW680338], the “%Inh” value with ROCK1 is given as 0%; with ROCK2, 0%; with ROS1, 0%; in [1], 18%; in experiment [2], 0%; in experiment [3], 0%. Further, the “%Inh” value in [4] came to 7%; in experiment [5], 0%; in experiment [6], 9%; in experiment [7], 0%; in experiment [8], 33%; in experiment [9] it was 0%. For the same compound, the “%Inh” value in experiment [10] is 0%; in experiment [11], 0%; in [12] it was 48%; in the experiment on S6K1, 6%; in the experiment on SBK1, 15%; in the experiment on SGK2, 4%. In addition, the “%Inh” value with SGK3 and in the experiment on SGK was 7% in each case.
Regarding `CN(C)CCN(C)C(=O)c1cc(-c2ccncc2)c(-c2ccc(Cl)c(O)c2)o1.Cl.Cl` [SB-710397], the “%Inh” value in the experiment with ROCK1 is given as 26%; in the experiment on ROCK2, 17%; with ROS1 it was 0%; in [1], 13%; in experiment [2], 0%; in [3], 10%. The “%Inh” value in experiment [4] turned out to be 2%; in [5], 25%; in experiment [6], 25%; in experiment [7], 8%; in experiment [8] it was 29%; in experiment [9], 8%. Moreover, the “%Inh” value is listed as 0% in [10]; 0% in [11]; 76% in experiment [12]; 15% in the experiment with S6K1; 23% with SBK1; 9% with SGK2. For the same compound, the “%Inh” value in the experiment on SGK3 and in the experiment on SGK was 0% throughout.
`Cl.NC(=O)c1cccc(Nc2nccc(Nc3ccc(Oc4cccc(Cl)c4)c(Cl)c3)n2)c1` [GW659008]: the “%Inh” value with ROCK1 is listed as 0%; with ROCK2 it was 0%; with ROS1, 0%; in [1], 0%; in experiment [2] it was 0%; in experiment [3], 5%. In addition, the “%Inh” value in experiment [4] was 11%; in [5] it was 0%; in experiment [6] it was 0%; in experiment [7], 8%; in [8], 16%; in experiment [9] it was 0%. Further, the “%Inh” value in experiment [10] turned out to be 18%; in experiment [11], 0%; in [12] it was 19%; in the experiment on S6K1 it was 0%; in the experiment with SBK1 it was 0%; in the experiment with SGK2, 0%. Further, the “%Inh” value in the experiment on SGK3 and in the experiment on SGK was 0% each time.
For `O=C1NC(=O)C(N2CCc3ccccc32)=C1c1ccccc1Cl` [SB-373598], the “%Inh” value in the experiment with ROCK1 was found to be 4%; in the experiment on ROCK2 it was 0%; in the experiment with ROS1, 22%; in experiment [1], 41%; in experiment [2], 0%; in experiment [3], 7%. Besides, the “%Inh” value is 10% in experiment [4]; 0% in [5]; 14% in experiment [6]; 65% in experiment [7]; 2% in experiment [8]; 0% in [9]. In addition, the “%Inh” value in experiment [10] was 1%; in experiment [11] it was 3%; in [12] it was 6%; in the experiment with S6K1, 0%; in the experiment on SBK1 it was 69%; with SGK2, 2%. In addition, the figures for the “%Inh” value in the experiment with SGK3 and in the experiment on SGK were 3% and 0%, respectively.
In the case of `COc1cc2nccc(Nc3ccc(NC(=O)c4ccc(C)cc4)c(O)c3)c2cc1OC.Cl` [GW440132], the “%Inh” value was determined as 0% with ROCK1; 4% in the experiment on ROCK2; 47% in the experiment with ROS1; 11% in [1]; 0% in experiment [2]; 18% in [3]. Moreover, the “%Inh” value in experiment [4] was found to be 0%; in experiment [5], 9%; in experiment [6] it was 0%; in experiment [7], 7%; in experiment [8] it was 4%; in [9], 4%. For the same compound, the “%Inh” value was 0% in [10]; 0% in experiment [11]; 0% in experiment [12]; 0% with S6K1; 10% in the experiment with SBK1; 5% in the experiment with SGK2. Also, the “%Inh” value in the experiment on SGK3 and with SGK was 0% in each case.
Take `Cc1ccccc1-n1cnc2c(N)ncnc21` [SKF-97510]: the “%Inh” value (in the experiment with ROCK1; in the experiment with ROCK2; with ROS1; in [1]; in experiment [2]; in experiment [3]) was 0% in each case. In addition, the “%Inh” value turned out to be 0% in [4]; 18% in experiment [5]; 93% in [6]; 0% in experiment [7]; 0% in experiment [8]; 0% in experiment [9]. In addition, the “%Inh” value in [10] is reported as 8%; in [11], 0%; in [12], 18%; in the experiment with S6K1, 0%; with SBK1, 0%; with SGK2, 0%. For the same compound, the “%Inh” value with SGK3 and in the experiment with SGK was 0% each time.
For `Cc1csc(-c2nc(Nc3ccncc3)c3ccccc3n2)n1` [GW869640], the “%Inh” value is 65% in the experiment with ROCK1; 18% in the experiment with ROCK2; 22% in the experiment with ROS1; 52% in experiment [1]; 17% in experiment [2]; 13% in experiment [3]. Further, the “%Inh” value in experiment [4] is reported as 16%; in experiment [5], 0%; in experiment [6], 22%; in [7], 42%; in experiment [8], 45%; in experiment [9], 15%. The “%Inh” value in experiment [10] is on record as 3%; in [11], 44%; in experiment [12], 40%; in the experiment with S6K1 it was 32%; with SBK1, 51%; in the experiment on SGK2, 0%. For the same compound, the “%Inh” value in the experiment with SGK3 was 13%; in the experiment on SGK, 39%.
For `CCCc1ccc(S(=O)(=O)NC2CCN(c3ccnc(Nc4ccc(F)cc4)n3)C2)cc1` (centres unmarked) [GSK1379715], the “%Inh” value is recorded as 11% in the experiment with ROCK1; 0% in the experiment on ROCK2; 0% with ROS1; 0% in [1]; 0% in [2]; 0% in experiment [3]. Also, the “%Inh” value worked out at 0% in experiment [4]; 7% in experiment [5]; 0% in [6]; 8% in [7]; 20% in experiment [8]; 13% in experiment [9]. The “%Inh” value in [10] stood at 0%; in [11] it was 0%; in experiment [12] it was 0%; in the experiment on S6K1, 0%; with SBK1 it was 5%; with SGK2 it was 0%. Also, the “%Inh” value in the experiment with SGK3 and with SGK was 0% each time.
